Where “and” joins values, the source holds several entries; their conditions need not be identical. Equal entries are not always repeated. Out of some 5,500 compounds screened, about 2,000 (36%) were called active. Inconclusive results (about 18%) are left out. No stated cut-off is given here; in the data, active means normalized growth mostly below about 0.91 (no sharp cut-off); inconclusive means no clear call, values can overlap the other calls; inactive means mostly above about 0.92. The list shows a part of the results.
Assay: chemical genetic growth profiling, strain panel (AID 1159580);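 further: tested at 20 µM; growth read once vehicle control cultures reached saturation at 30 °C; 1 = growth at the plate median or of vehicle wells; lower values mean less growth of the strain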
Settings: S. cerevisiae deletion strains, growth OD

Measured: normalized growth

O=C(O)CCC1NCC2CC1CN1CCCCC21 (configuration not stated)
inactive: locus YAL013W, strain DEP1, active compounds read low 1 | locus YAL021C, strain ccr4, active compounds read low 0.97 | locus YAL026C, strain drs2, active compounds read low 0.974 | locus YAL030W, strain snc1, active compounds read low 0.969 | locus YBL061C, strain skt5, active compounds read low 0.975 | locus YBR009C, strain hhf1, active compounds read low 0.989 | locus YBR021W, strain FUR4, active compounds read low 1.01 | locus YBR023C, strain chs3, active compounds read low 0.983 | locus YBR171W, strain sec66, active compounds read low 0.999 | locus YBR229C, strain ROT2, active compounds read low 1.01 | locus YBR231C, strain swc5, active compounds read low 0.986 | locus YBR279W, strain paf1, active compounds read low 0.977 | locus YCL011C, strain gbp2, active compounds read low 0.975 | locus YCL016C, strain dcc1, active compounds read low 0.98 | locus YCL029C, strain bik1, active compounds read low 0.997 | locus YCL061C, strain MRC1, active compounds read low 0.989 | locus YCL069W, strain vba3, active compounds read low 0.985 | locus YCR088W, strain abp1, active compounds read low 0.982 | locus YDL005C, strain med2, active compounds read low 0.969 | locus YDL035C, strain GPR1, active compounds read low 1.02 | locus YDL040C, strain nat1, active compounds read low 0.982 | locus YDL074C, strain BRE1, active compounds read low 0.999 | locus YDL101C, strain DUN1, active compounds read low 1 | locus YDL134C, strain PPH21, active compounds read low 1 | locus YDL185W, strain tfp1, active compounds read low 0.997 | locus YDL192W, strain arf1, active compounds read low 0.998 | locus YDR001C, strain nth1, active compounds read low 0.967 | locus YDR069C, strain doa4, active compounds read low 0.987 | locus YDR101C, strain arx1, active compounds read low 0.999 | locus YDR137W, strain rgp1, active compounds read low 0.975 | locus YDR150W, strain NUM1, active compounds read low 0.998 | locus YDR159W, strain sac3, active compounds read low 0.978 | locus YDR162C, strain NBP2, active compounds read low 1 | locus YDR195W, strain ref2 0.975 | locus YDR297W, strain sur2, active compounds read low 0.974 | locus YDR318W, strain mcm21, active compounds read low 1.02 | locus YDR334W, strain swr1, active compounds read low 0.931 | locus YDR335W, strain msn5, active compounds read low 0.969 | locus YDR388W, active compounds read low 0.994 | locus YDR392W, strain spt3, active compounds read low 0.914 | locus YDR502C, strain sam2, active compounds read low 0.988 | locus YEL003W, strain gim4, active compounds read low 0.967 | locus YEL037C, strain rad23, active compounds read low 0.999 | locus YEL061C, strain CIN8 (second series), active compounds read low 0.97 | locus YEL061C, strain CIN8, active compounds read low 1.02 | locus YER015W, strain faa2, active compounds read low 0.966 | locus YER016W, strain bim1, active compounds read low 0.973 | locus YER110C, active compounds read low 0.999 | locus YER111C, strain swi4, active compounds read low 0.98 | locus YER155C, strain BEM2 (second series), active compounds read low 0.999 | locus YER155C, strain BEM2, active compounds read low 1 | locus YER167W, strain BCK2, active compounds read low 1 | locus YFR010W, strain ubp6, active compounds read low 0.974 | locus YGL078C, strain dbp3, active compounds read low 0.982 | locus YGL086W, strain mad1, active compounds read low 1.02 | locus YGL167C, strain pmr1, active compounds read low 0.965 | locus YGL173C, strain kem1, active compounds read low 0.963 | locus YGL227W, strain vid30, active compounds read low 0.986 | locus YGL240W, strain doc1, active compounds read low 0.985 | locus YGL248W, strain PDE1, active compounds read low 1 | locus YGL253W, strain hxk2, active compounds read low 0.978 | locus YGR078C, strain PAC10, active compounds read low 1 | locus YGR135W, strain pre9, active compounds read low 0.98 | locus YGR229C, strain SMI1, active compounds read low 0.983 | locus YGR252W, strain gcn5, active compounds read low 1.06 | locus YHR013C, strain ard1, active compounds read low 0.95 | locus YHR027C, strain rpn1, active compounds read low 0.953 | locus YHR030C, strain SLT2, active compounds read low 1.01 and 1.03 | locus YHR079C, strain IRE1 (second series), active compounds read low 1 | locus YHR079C, strain IRE1, active compounds read low 1.01 | locus YHR094C, strain hxt1, active compounds read low 0.999 | locus YHR129C, strain ARP1, active compounds read low 1.01 | locus YHR142W, strain chs7, active compounds read low 0.938 | locus YHR200W, strain rpn10, active compounds read low 1 | locus YIL066C, strain RNR3, active compounds read low 1.02 | locus YIL073C, strain SPO22, active compounds read low 1.03 | locus YIL125W, strain kgd1, active compounds read low 0.993 | locus YIR030C, strain dcg1, active compounds read low 0.986 | locus YJL092W, strain hpr5, active compounds read low 0.979 | locus YJL095W, strain BCK1 (second series), active compounds read low 0.976 | locus YJL095W, strain BCK1, active compounds read low 1 | locus YJL115W, strain asf1, active compounds read low 0.958 | locus YJL129C, strain trk1, active compounds read low 0.952 | locus YJL134W, strain LCB3, active compounds read low 0.999 | locus YJL154C, strain vps35, active compounds read low 0.967 | locus YJL164C, strain tpk1, active compounds read low 0.976 | locus YJL166W, strain qcr8, active compounds read low 0.975 | locus YJL168C, strain set2, active compounds read low 0.995 | locus YJL187C, strain SWE1 (second series), active compounds read low 1.01 | locus YJL187C, strain SWE1, active compounds read low 0.974 | locus YJR043C, strain POL32, active compounds read low 1.03 | locus YJR066W, strain TOR1, active compounds read low 0.98

Source: PubChem BioAssay AID1159580 (chemical genetic matrix, 2015)
